According to the supplement of paper PMC8253809:
Values joined by “and” are separate entries in the source; they are usually repeats but may differ in a detail not shown here. Identical values can stand only once.

Columns and labels:
Experiment in all cases: growth inhibition (% activity, log2 RLU normalised to DMSO / staurosporine); higher = more growth inhibition
Settings in all cases: 33 µM
[1] = tested on: DIPGX29 (H3.3 K27M diffuse intrinsic pontine glioma line)
Procedure, shortened: (§1)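 pHGG cell lines and H9-derived neural stem cells were grown on Geltrex-coated 384-well plates. Approved drugs were added by pin tool at a single final concentration of about 33 μM, in triplicate, for 7 days at 37 °C, 5% CO2. CellTiter-Glo luminescence was log2-transformed and normalised per plate to % activity between solvent and positive control wells. The growth-inhibition value is the median over replicates.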

[2] = tested on: DIPGX37 (H3.3 K27M diffuse intrinsic pontine glioma line)
Procedure, shortened: as §1

[3] = tested on: DIPGX7 (H3.3 K27M diffuse intrinsic pontine glioma line)
Procedure, shortened: as §1

[4] = tested on: DIPGX9 (diffuse intrinsic pontine glioma line)
Procedure, shortened: as §1

[5] = tested on: HGGX39 (paediatric high-grade glioma line)
Procedure, shortened: as §1

[6] = tested on: HGGX6 (H3.3 G34R paediatric high-grade glioma line)
Procedure, shortened: as §1

[7] = tested on: HNSC
Procedure, shortened: as §1

[8] = tested on: SUDIPGIV (diffuse intrinsic pontine glioma line)
Procedure, shortened: as §1

[9] = tested on: SUDIPGVI (diffuse intrinsic pontine glioma line)
Procedure, shortened: as §1

[10] = tested on: SUDIPGXIII (diffuse intrinsic pontine glioma line)
Procedure, shortened: as §1

| Compound | growth inhibition [1] | growth inhibition [2] | growth inhibition [3] | growth inhibition [4] | growth inhibition [5] | growth inhibition [6] | growth inhibition [7] [%] | growth inhibition [8] | growth inhibition [9] | growth inhibition [10] |
| --- | --- | --- | --- | --- | --- | --- | --- | --- | --- | --- |
| CN1CCC(=C2c3ccccc3CCc3cccnc32)CC1 | -2.68% | 0.139% | 0.133% | -1.74% | -1.55% | -5.77% | 24.2 | -1.91% | -8.64% | 1.19% |
| O=C(O)CCCN1CCC(O[C@@H](c2ccc(Cl)cc2)c2ccccn2)CC1 | -0.326% | 0.504% | -0.839% | -1.86% | 0.636% | -0.646% | -1.58 | -0.161% | 0.268% | 0.355% |
| COc1cc2ncnc(Nc3ccc(F)c(Cl)c3)c2cc1OCCCN1CCOCC1 | 3.09% | -0.0268% | 1.03% | -0.279% | 1.46% | 4.13% | -1.23 | -5.34% | -6.03% | 0.759% |
| CCCCc1oc2ccc(NS(C)(=O)=O)cc2c1C(=O)c1ccc(OCCCN(CCCC)CCCC)cc1 | 58.9% | 57.4% | 57% | 57.4% | 56.2% | 60.2% | 55.5 | 57.7% | 59.4% | 24.1% |
| Nc1nc(=O)c2c([nH]1)NC[C@H](CNc1ccc(C(=O)N[C@@H](CCC(=O)O)C(=O)O)cc1)N2C=O | 1.44% | 1.17% | 2.14% | 0.677% | 1.92% | 0.872% | 35.4 | 2.82% | -2.53% | 0.25% |
| CN1CCC(=C2c3ccccc3CCc3sccc32)CC1 | 2.69% | 1.01% | 1.97% | 2.15% | 7.57% | -1.66% | 1.57 | 3.73% | -0.736% | 1.69% |
| CNCCC(Oc1ccc(C(F)(F)F)cc1)c1ccccc1 (centres undefined) | 8.11% | 2.62% | 1.4% | 0.851% | 2.21% | 0.48% | 1.75 | 1.62% | 0.57% | 2.42% |
| CCN(CC)CCCC(C)Nc1ccnc2cc(Cl)ccc12 (centres undefined) | 2.54% | 3.91% | 3.48% | 2.75% | 2.84% | 2.74% | 2.95 | 1.72% | 2.6% | 0.0881% |
| CS(=O)(=O)OCCCCOS(C)(=O)=O | 1.61% | 2.89% | 1.75% | 1.86% | 3.01% | 2.25% | -0.43 | 0.215% | 0.662% | 0.839% |
| CN1CCOC(c2ccccc2)c2ccccc2C1 (centres undefined) | -3.82% | -1.11% | -0.00387% | -2.6% | -1.87% | -4.34% | 19.3 | -1.45% | -8.5% | 2.52% |
| N[C@@H]1CCCCN(c2c(F)cc3c(=O)c(C(=O)O)cn(C4CC4)c3c2Cl)C1 | -3.25% | -0.479% | -2% | -1.55% | -1.72% | -3.25% | -0.931 | -3.46% | -2.21% | -0.978% |
| CCC[S+]([O-])c1ccc2[nH]c(NC(=O)OC)nc2c1 (centres undefined) | 3.39% | 3.5% | 1.48% | 2.55% | 0.691% | 2.32% | 3.73 | 2.81% | -0.51% | 2.63% |
| CC(=O)S[C@@H]1CC2=CC(=O)CC[C@]2(C)[C@H]2CC[C@@]3(C)[C@@H](CC[C@@]34CCC(=O)O4)[C@H]12 | 1.45% | 4.15% | 2.4% | 1.65% | 4.84% | 2.78% | 1.61 | 1.73% | 2.19% | 0.862% |
| Cc1cc(NS(=O)(=O)c2ccc(N)cc2)no1 | -4.18% | -1.05% | -1.62% | -1.67% | -2.37% | -4.13% | 1.76 | -3.28% | -3.16% | -0.124% |
| Nc1ccn(C2CSC(CO)O2)c(=O)n1 (centres undefined) | 0.0189% | 0.319% | -0.231% | 0.518% | 0.787% | -0.895% | 1.26 | -0.385% | 1.46% | 0.705% |
| CO[C@H]1/C=C/O[C@@]2(C)Oc3c(C)c(O)c4c(O)c(c(/C=N/N5CCN(C6CCCC6)CC5)c(O)c4c3C2=O)NC(=O)/C(C)=C\C=C\[C@H](C)[C@H](O)[C@@H](C)[C@@H](O)[C@@H](C)[C@H](OC(C)=O)[C@@H]1C | 1.87% | 1.82% | 1.73% | 2.34% | 2.99% | 2.94% | 0.219 | -0.888% | 1.12% | 0.627% |

| Compound | growth inhibition [1] | growth inhibition [2] | growth inhibition [3] | growth inhibition [4] | growth inhibition [5] | growth inhibition [6] | growth inhibition [7] [%] | growth inhibition [8] | growth inhibition [9] | growth inhibition [10] |
| --- | --- | --- | --- | --- | --- | --- | --- | --- | --- | --- |
| CC(C)(C)CC(C)(C)c1ccc(O)c(Cc2ccc(Cl)cc2Cl)c1 | 1.52% | -4.36% | 1.89% | 0.915% | 0.861% | -1.71% | 13.3 | 3.83% | -0.854% | 3.25% |
| CN1CCN(C2=Nc3cc(Cl)ccc3Nc3ccccc32)CC1 | 3.8% | 0.486% | 1.02% | -2.02% | 1.24% | 0.753% | -1.26 | -0.494% | -5.31% | -1.11% |
| CC(=O)O[C@]1(C(C)=O)CC[C@H]2[C@@H]3C[C@H](C)C4=CC(=O)CC[C@]4(C)[C@H]3CC[C@@]21C | -3.25% | 0.463% | -0.594% | -0.287% | -4.12% | -0.715% | 31.3 | -4.85% | -6.53% | 4.79% |
| Clc1ccc2nsnc2c1NC1=NCCN1 | -1.22% | -2.25% | -1.44% | -1.35% | -0.915% | -1.61% | -2.35 | -2.55% | -2.56% | -1.44% |
| C[C@H]1C[C@H]2[C@@H]3CCC4=CC(=O)C=C[C@]4(C)[C@H]3C(=O)C[C@]2(C)[C@@]1(O)C(=O)CO | -1.49% | -0.985% | 2.72% | -1.67% | -0.401% | -2.95% | -1.41 | 0.457% | -9.81% | 0.862% |
| Cc1ccc(S(=O)(=O)NC(=O)NN2CC3CCCC3C2)cc1 (centres undefined) | 1.02% | 1.27% | 1.73% | 0.944% | 1.58% | -0.55% | 35.3 | 1.96% | -4.19% | 0.367% |
| COc1cc(C)c(/C=C/C(C)=C/C=C/C(C)=C/C(=O)O)c(C)c1C | 5.2% | -2.81% | 6.14% | 8.33% | 7.33% | 6.28% | 7.89 | 6.68% | 4.93% | 1.6% |
| Cc1nc(Nc2ncc(C(=O)Nc3c(C)cccc3Cl)s2)cc(N2CCN(CCO)CC2)n1 | 8.3% | -3.6% | 2.53% | 12.4% | 15.6% | 10.8% | 20 | -0.76% | 2.41% | 2.8% |
| NS(=O)(=O)c1cc2c(cc1C(F)(F)F)NC(Cc1ccccc1)NS2(=O)=O (centres undefined) | -1.42% | 2.24% | -1.56% | -0.0939% | -0.621% | 1.26% | -0.523 | -1.96% | 0.355% | 0.995% |
| COc1ccc(-c2ccc3cc(C(=O)O)ccc3c2)cc1C12CC3CC(CC(C3)C1)C2 | 2.22% | 0.00524% | 1.73% | 2.82% | 2.84% | 2.51% | 1.43 | 3.15% | -4.99% | 1.39% |
| O=c1cc[nH]c(=S)[nH]1 | 1.29% | 1.68% | 2.17% | 2.37% | 0.218% | -1.78% | 36.9 | 1.67% | -6.46% | 0.601% |
| CC(C)C[C@H](NC(=O)[C@H](CCc1ccccc1)NC(=O)CN1CCOCC1)C(=O)N[C@@H](Cc1ccccc1)C(=O)N[C@@H](CC(C)C)C(=O)[C@@]1(C)CO1 | 49.4% | 59.1% | 55.8% | 55% | 51.3% | 57.8% | 56.9 | 55% | 52% | 29.5% |
| C=CCc1cc(OC)c(O)c(C(=O)NCCO)c1 | -2.1% | 0.086% | -1.32% | 0.81% | -1.9% | -0.129% | -0.87 | -1.83% | 0.104% | -0.0438% |
| CN1[C@@H]2CC[C@H]1C[C@@H](OC(c1ccccc1)c1ccccc1)C2 | 4.24% | -1.03% | 6.35% | 2.77% | 6.58% | 5% | 9.97 | 2.1% | 3.58% | 0.606% |
| CCOC(=O)C1=C(COCCN)NC(C)=C(C(=O)OC)C1c1ccccc1Cl (centres undefined) | 15% and 3.31% | 4.6% and -0.383% | 5.13% and -0.147% | 4.27% and -0.283% | 6.07% and -2.96% | 6.22% and 0.934% | – | 1.11% and -4.26% | 3.83% and -2% | 0.181% and 0.61% |
| Cc1cccc(C)c1OCC(C)N (centres undefined) | -3.9% | -0.481% | -1.91% | -1.51% | -0.858% | -1.81% | -4.52 | -0.767% | -2.5% | 0.823% |
